PubChem BioAssay (NCATS)
Records with an inconclusive call do not appear. Active and inactive are the calls of the source. Calls follow the shape of the dose curve; as a rule, active = well fitted cell-killing curve with a large enough effect; inconclusive = small, poorly fitted or top-dose-only effect, or effect the other way; inactive = no such curve, though single readings can be large or run the other way.
Potency is read from the fitted curve at half-maximal effect.

Assay: Quantitative High-Throughput drug screen in 47 multiple myeloma cell lines against the NCATS MIPE library collection: MMM1_PLB cell viability assay (AID 1918976); also: nearly all actives have a fitted effect of over 35% in size
Conditions: MMM1 myeloma cells viability, CellTiter-Glo, 48 h; series mostly up to 45.8 µM
Text: PI: Beverly A. Mock Ph.D.
Laboratory of Cancer Biology and Genetics,
Center for Cancer Research, National Cancer Institute,
National Institute of Health, Bethesda, Maryland
Drug resistance and disease progression are common in multiple myeloma (MM) patients, underscoring the need for new therapeutic combinations. […] We hypothesized that effective combinations would reduce MYC expression and enhance p16 activity. […] These preclinical data identify potentially useful drug combinations for evaluation in drug-resistant MM and reveal potential mechanisms of combined drug sensitivity.
Described herein is the primary MIPE qHTS used to cherrypick compounds. Validated compounds were then further tested for potential synergistic activiy.
[1] Peat TJ, Gaikwad SM, Dubois W, Gyabaah-Kessie N, Zhang S, Gorjifard S, Phyo Z, Andres M, Hughitt VK, Simpson RM, Miller MA, Girvin AT, Taylor A, Williams D, D'Antonio N, Zhang Y, Rajagopalan A, Flietner E, Wilson K, Zhang X, Shinn P, Klumpp-Thomas C, McKnight C, Itkin Z, Chen L, Kazandijian D, Zhang J, Michalowski AM, Simmons JK, Keats J, Thomas CJ, Mock BA. Drug combinations identified by high-throughput screening promote cell cycle transition and upregulate Smad pathways in myeloma. Cancer Lett. 2023 Aug 1;568:216284. doi: 10.1016/j.canlet.2023.216284. Epub 2023 Jun 24. PMID: 37356470; PMCID: PMC10408729.
SEQUENCE No. (e.g., 1, 2, 3, etc.); […] (e.g., Cells, Incubation, Reagent, etc.); VALUE and DESCRIPTION.
1; Cells; 5 uL; white, solid bottom 1536-well Greiner assay plate.
2; Compounds; 23 nL; Kalypsis pin tool (Wako USA) equipped with a 1536-well pin head to transfer to the assay plates.
3; Incubation; 48 hours; 37C incubation.
4; Reagent;5uL; CellTiter Glo (Promega).
5; Detector; 425V; Luminescence; Viewlux PerkinElmer.
NOTES (numbers refer to Sequence numbers above)
1. The cell-based screening methods employed in this study were like those previously published. Briefly, the corresponding myeloma cell lines were screened in 1,536-well plates with 500 cells, 5-uL per well for inhibition of cell viability (assessed by measuring ATP levels with CellTiterGlo).
2. NCATS MIPE 4.0 library of approved and investigational drugs were added using the Kalypsis pin tool. Wells treated with DMSO only for 100% viability and media only for 0% viability were used as controls.
3. The assay plates were covered and incubated for 48 hours in a 37C, 5% CO2 incubator with controlled humidity.
4. After 48 hours, CellTilter-GloTM luminescent substrate mix (Promega) reagent was added to the assay plate and plates we incubated for 5 min at room temperature.
5. Signal was measured as median relative luminescence units on a ViewLux (PerkinElmer) multiplate reader.
[1] Heske CM, Davis MI, Baumgart JT, Wilson K, Gormally MV, Chen L, Zhang X, Ceribelli M, Duveau DY, Guha R, Ferrer M, Arnaldez FI, Ji J, Tran HL, Zhang Y, Mendoza A, Helman LJ, Thomas CJ. Matrix Screen Identifies Synergistic Combination of PARP Inhibitors and Nicotinamide Phosphoribosyltransferase (NAMPT) Inhibitors in Ewing Sarcoma. Clin Cancer Res. 2017 Dec 1;23(23):7301-7311. doi: 10.1158/1078-0432.CCR-17-1121. Epub 2017 Sep 12. PMID: 28899971; PMCID: PMC6636827.
In the case of CCc1cccc2c3c([nH]c12)C(CC)(CC(=O)O)OCC3 (stereo not given), the Potency is reported as 4.18 µM (active). In the case of CS(=O)(=O)Nc1ccc([N+](=O)[O-])cc1Oc1ccccc1, the Potency is reported as 11.8 µM (active). In the case of O=C1c2c(O)ccc(O)c2C(=O)c2c(NCCNCCO)ccc(NCCNCCO)c21, the Potency is reported as 1.48 µM (active). In the case of NS(=O)(=O)c1cc2c(cc1Cl)NCNS2(=O)=O, the Potency is reported as 16.6 µM (active). In the case of Cn1cnc2c1c(=O)[nH]c(=O)n2C, the Potency is reported as 10.5 µM (active). For O=C(Nc1ccc([N+](=O)[O-])cc1Cl)c1cc(Cl)ccc1O, the Potency was 0.743 µM (active). In the case of CC1(CN2CCC(n3c(=O)[nH]c4ccccc43)CC2)OCc2ccccc2-n2cccc21 (stereo not given), the Potency is reported as 5.9 µM (active). For Cc1ccc(C(=O)Nc2ccc(S(=O)(=O)O)c3cc(S(=O)(=O)O)cc(S(=O)(=O)O)c23)cc1NC(=O)c1cccc(NC(=O)Nc2cccc(C(=O)Nc3cc(C(=O)Nc4ccc(S(=O)(=O)O)c5cc(S(=O)(=O)O)cc(S(=O)(=O)O)c45)ccc3C)c2)c1, the Potency was 0.0372 µM (active). In the case of Clc1ccc(C(c2ccccc2Cl)C(Cl)Cl)cc1 (stereo not given), the Potency is reported as 20.9 µM (active). With CN1C2CCC1CC(OC(=O)C(CO)c1ccccc1)C2 (stereo not given) the Potency was “inactive”. With NCCCCCC(=O)O the Potency was 0.296 µM (active). For O=C1Cc2cc(CCN3CCN(c4nsc5ccccc45)CC3)c(Cl)cc2N1, the Potency was 23.5 µM (active). With Fc1ccc([C@@H]2CCNC[C@H]2COc2ccc3c(c2)OCO3)cc1 the Potency was 14.8 µM (active). In the case of CC(C(=O)O)c1cccc(C(=O)c2ccccc2)c1 (stereo not given), the Potency is reported as 0.833 µM (active). In the case of O=c1[nH]cc(F)c(=O)[nH]1, the Potency is reported as 5.9 µM (active). For CC(C)NCC(O)c1ccc(O)c(O)c1 (stereo not given), the Potency was 7.43 µM (active). With COc1cc2nc(N3CCN(C(=O)C4COc5ccccc5O4)CC3)nc(N)c2cc1OC (stereo not given) the Potency was 20.9 µM (active). In the case of Nc1nc2c(ncn2COC(CO)CO)c(=O)[nH]1, the Potency is reported as 23.5 µM (active). With CCC1(C)CC(=O)NC1=O (stereo not given) the Potency was “inactive”. For CN(C)CCCN1c2ccccc2CCc2ccc(Cl)cc21, the Potency was 20.9 µM (active). With COc1ccccc1N1CCN(CC(O)COc2cccc3ccccc23)CC1 (stereo not given) the Potency was 6.62 µM (active). In the case of NC(CO)C(=O)NNCc1ccc(O)c(O)c1O (stereo not given), the Potency is reported as 7.43 µM (active). With CC1COc2c(N3CCN(C)CC3)c(F)cc3c(=O)c(C(=O)O)cn1c23 (stereo not given) the Potency was 11.8 µM (active). In the case of CCOC(=O)c1ncn2c1CN(C)C(=O)c1cc(F)ccc1-2, the Potency is reported as 6.62 µM (active). In the case of CCCCc1oc2ccccc2c1C(=O)c1cc(I)c(OCCN(CC)CC)c(I)c1, the Potency is reported as 18.7 µM (active). With Clc1ccc2c(c1)C(N1CCNCC1)=Nc1ccccc1O2 the Potency was 16.6 µM (active). In the case of CNCCCC12CCC(c3ccccc31)c1ccccc12, the Potency is reported as 20.9 µM (active). For NC(=O)NO, the Potency was 2.09 µM (active). In the case of CN(Cc1cnc2nc(N)nc(N)c2n1)c1ccc(C(=O)N[C@@H](CCC(=O)O)C(=O)O)cc1, the Potency is reported as 18.7 µM (active). With N[C@@H](Cc1c[nH]c2ccc(O)cc12)C(=O)O the Potency was 18.7 µM (active). With CN(C)CCC=C1c2ccccc2C=Cc2ccccc21 the Potency was 4.18 µM (active). In the case of CCOC(=O)C(C)(C)Oc1ccc(Cl)cc1, the Potency is reported as 7.43 µM (active). In the case of CN(C)C(=O)C(CCN1CCC(O)(c2ccc(Cl)cc2)CC1)(c1ccccc1)c1ccccc1, the Potency is reported as 16.6 µM (active). With CC(CCc1ccc(O)cc1)NCCc1ccc(O)c(O)c1 (stereo not given) the Potency was 10.5 µM (active). For NC12CC3CC(CC(C3)C1)C2, the Potency was “inactive”. For NCCc1cnc[nH]1, the Potency was 0.0132 µM (active). In the case of OCCN(CCO)c1nc(N2CCCCC2)c2nc(N(CCO)CCO)nc(N3CCCCC3)c2n1, the Potency is reported as 23.5 µM (active). For C[C@@H]1CC(=O)NN=C1c1ccc(NN=C(C#N)C#N)cc1, the Potency was 18.7 µM (active). In the case of CS(=O)(=O)CCNCc1ccc(-c2ccc3ncnc(Nc4ccc(OCc5cccc(F)c5)c(Cl)c4)c3c2)o1, the Potency is reported as 18.7 µM (active). For Clc1ccccc1C(c1ccccc1)(c1ccccc1)n1ccnc1, the Potency was 23.5 µM (active).
